In the library only some 2.4% were active in any assay of this set; here they are far more common.
M1 PAM: human CHRM1 positive allosteric modulation | CHO-K1 hM1, Fluo-8 calcium fluorescence, ACh EC20; 0% = ACh EC20, 100% = maximal ACh | 0.088% of 360,000 active | activation, % at 3 µM; in the data active = activation above about 19%, passing the limit was not always enough
Target sequence (P11229 whole entry, looked up): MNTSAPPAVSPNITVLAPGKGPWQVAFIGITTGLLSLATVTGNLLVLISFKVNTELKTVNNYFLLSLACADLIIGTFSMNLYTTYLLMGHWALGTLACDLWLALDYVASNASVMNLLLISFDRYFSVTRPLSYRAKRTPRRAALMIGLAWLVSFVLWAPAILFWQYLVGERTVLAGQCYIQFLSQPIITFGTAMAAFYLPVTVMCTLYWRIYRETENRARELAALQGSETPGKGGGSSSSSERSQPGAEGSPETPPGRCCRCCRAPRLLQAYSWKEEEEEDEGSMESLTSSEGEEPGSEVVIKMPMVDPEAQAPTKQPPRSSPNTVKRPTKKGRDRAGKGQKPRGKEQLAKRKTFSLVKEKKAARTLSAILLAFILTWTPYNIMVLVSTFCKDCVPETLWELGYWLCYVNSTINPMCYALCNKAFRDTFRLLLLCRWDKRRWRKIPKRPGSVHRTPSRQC
CHO-K1 Ca antag: nonselective inhibitor or artifact in parental CHO-K1 cells; ATP-induced calcium, Fluo-8 fluorescence; inhibition, % at 3 µM; 0.6% of 360,000 active;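 active = inhibition above a per-plate cutoff, the plate's mean sample inhibition plus 3 SD, cut at about 24% in these data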;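 also: 0% = DMSO plus EC80 ATP and 100% = DMSO alone without ATP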
M1 ag: human M1 muscarinic receptor agonism. 0.33% of 360,000 active. activation, % at 3 µM. CHO-K1 hM1, Fluo-8 calcium fluorescence, agonist mode; 0% DMSO, 100% acetylcholine EC100. P11229. AID 588814;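 active = activation above the run's mean compound activation plus 3 SD, cut at about 16% in these data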;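 also: peak over basal fluorescence ratio within a 140 s kinetic read after compound addition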
CHRM1 antagonist: antagonists of human M1 muscarinic receptor | P11229 | CHO-K1 hM1, Fluo-8 calcium fluorescence, ACh EC80 antagonist | inhibition, % at 3 µM | 1.3% of 360,000 active | AID 588852;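 active = percent inhibition above its own plate's cutoff, namely the mean of that plate's compound wells plus 3 SD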;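 also: peak over basal fluorescence ratio during 140 s after agonist addition; 0% = ACh EC80 plus DMSO and 100% = DMSO alone without agonist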
M1 PAM parental: nonselective activator or artifact in parental CHO-K1 calcium assay; 0.02% of 360,000 active; ATP EC20, Fluo-8 calcium fluorescence; 0% at ATP EC20, 100% at ATP max; activation, % at 3 µM; AID 602247;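 active = activation above the run cutoff, the mean activation of all test compounds plus 3 SD, cut at about 40% in these data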;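 also: peak over basal fluorescence ratio in a 140 s read after ATP addition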
M1 ag parental: M1 agonist counterscreen hit in parental CHO-K1 cells. activation, % at 3 µM. 0.48% of 360,000 active. Fluo-8 calcium fluorescence; scaled to maximal ATP response, vehicle zero; in the data active = activation above about 15%;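 also: untransfected CHO-K1 host cells lacking M1 receptor as counterscreen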
* marks the source's active call; other numbers are inactive results.

SMILES | M1 PAM | CHO-K1 Ca antag | M1 ag | CHRM1 antagonist | M1 PAM parental | M1 ag parental
O=C1C2CCCCN2C(=O)N1CCCCN1CCN(c2ccc([N+](=O)[O-])cc2)CC1 (stereo unspecified) | 1.0 | 3.8 | -2.6 | 0.9 | 14.0 | 16.2*
CN(C)c1cc[n+](CC(=O)N2c3ccccc3Sc3ccccc32)cc1 | -25.2 | -19.2 | -7.6 | 99.7* | -5.5 | 1.4
O=C(c1cccc(Cl)c1)C1CCCN(Cc2ccc(N3CCNC3=O)cc2)C1 (stereo unspecified) | -21.4 | -13.3 | -6.4 | 46.0* | 14.4 | 1.6
COc1ccccc1CNC(=O)CN1C(=O)c2ccc([N+](=O)[O-])cc2C1=O | -0.6 | -7.5 | -2.4 | -3.0 | -18.1 | 1.2
CCn1c(Cc2cccs2)nnc1SCC(=O)NC(C)(C)C | 2.4 | -10.5 | -3.6 | -1.9 | 14.3 | 0.2
CC[C@H]1c2[nH]c3ccccc3c2C[C@H]2C(=O)N(c3ccc(F)cc3)C(=O)N21 | -8.4 | 24.0* | -3.5 | 9.5 | -15.5 | 1.5
CCOC(=O)c1ccc(NC(=O)NC2CC3CCC(C2)N3)cc1 (stereo unspecified) | -22.3 | -30.9 | -5.8 | 59.5* | 29.8 | 1.7
O=C1C2C3C=CC(C3)C2C(=O)N1c1ccc(Cc2ccncc2)cc1 (stereo unspecified) | 1.9 | 9.2 | 7.1 | -2.4 | 11.7 | 2.2
COc1cc2c(cc1OC)C(=O)N1[C@H]3c4cc(Cl)ccc4OC[C@@H]3[C@H](c3ccccc3)[C@]1(C)C(=O)N2 | -1.5 | -2.2 | -6.5 | 4.8 | 11.7 | 0.1
CCCC1C2C(=O)N(c3cccc(C)c3)C(=O)C2ON1c1ccccc1 (stereo unspecified) | 4.2 | -0.4 | -0.3 | -0.7 | 7.0 | 16.8*
O=C(NC1CCCC1)c1ccc(CN2CCOCC2)cc1 | 5.6 | 10.0 | -3.9 | -5.8 | 12.5 | 0.1
CCCCC(=O)NC(NC(=S)N1CCCCCC1)C(Cl)(Cl)Cl (stereo unspecified) | -0.8 | -7.1 | -4.4 | -4.8 | 18.5 | 8.1
CSc1ccc(S(=O)(=O)NCc2ccc(C)cc2)cc1 | 4.0 | -18.6 | -5.4 | -7.1 | 23.2 | 3.0
O=C(Nc1cccnc1)c1ccc(N2CCOCC2)c([N+](=O)[O-])c1 | -9.4 | 3.9 | -3.1 | 18.3 | -11.0 | 0.8
COc1cc2ccccc2cc1C(=O)N1CCCCC1 | 11.8 | -6.1 | -3.5 | -12.5 | 23.3 | 0.3
COc1ccccc1/C=C/C=N/n1c(-c2ccc(Cl)cc2)n[nH]c1=S | 12.2 | 53.4* | -0.4 | -26.7 | -16.4 | -1.3
Cc1ccc(NC(=O)C2CCN(S(=O)(=O)c3ccc4c(c3)NC(=O)C(C)S4)CC2)cc1C (stereo unspecified) | -12.4 | 19.5 | -0.4 | 36.0 | -18.4 | 10.4
Cc1ccc(NC(=S)NCc2ccc(Cl)cc2)c(OC(F)F)c1 | -20.6 | 19.1 | -1.1 | 34.1* | -3.1 | 6.0
COc1cc(C[C@@H]2C(=O)OC[C@H]2Cc2ccc(OC)c(OC)c2)ccc1O | -23.5 | 4.4 | 3.3 | 49.6* | 4.8 | 11.8
CCOc1ccc(NC(=O)CN(c2ccc(C)cc2)S(=O)(=O)c2c(C)nn(C)c2C)cc1 | 6.4 | -2.9 | -4.4 | -19.3 | 10.4 | 2.0
CC(C)c1ccc(CN2CCC(C)(Oc3ccc(Cl)cc3)C2)cc1 (stereo unspecified) | 5.8 | -7.5 | -6.3 | -8.8 | 18.3 | 1.3
CC(=O)Nc1ccc2nc(CN3CCN(CC(C)C)C(CCO)C3)ccc2c1 (stereo unspecified) | 5.4 | -11.0 | -8.0 | -6.8 | 10.3 | 2.1
COc1ccc(NC(=O)c2ccc(N3CCCC3=O)cc2)cc1Cl | 9.9 | -0.5 | -0.2 | -16.6 | -4.5 | 0.3
O=C(Nc1ccc(N2CCOCC2)cc1)Nc1ccc2nc(-c3ccco3)c(-c3ccco3)nc2c1 | -15.2 | -1.4 | -1.7 | 33.4* | -14.1 | 0.5
CCCN1C(=O)/C(=C/c2ccc(N3CCCC3)c(C)c2)NC1=S | -8.2 | 59.6* | 46.9* | 58.7* | 0.1 | 54.0*
O=C(NCc1ccc(Cl)cc1)C1CCN(S(=O)(=O)c2ccc(N3CCCC3=O)cc2)CC1 | -14.8 | 1.2 | 1.0 | 32.8* | -26.0 | 9.0
CCN(CC)C(=O)C1c2ccccc2Oc2ccccc21 | -0.7 | 1.7 | 17.6* | 5.2 | 5.7 | 27.3*
C[C@H](NC(=O)c1nc[nH]c1C(=O)NCCCCCNC(=O)OC(C)(C)C)C(=O)OCc1ccccc1 | -28.2 | 10.8 | -0.9 | 44.8* | -19.2 | 8.9
CC(C)C(=O)Nc1ccc2c(c1)nc1n2CCSC1 | 11.4 | -10.6 | -1.3 | -8.7 | 16.4 | 0.9
Brc1cc(Br)c2ncnc(N3CCCCC3)c2c1 | 6.1 | 0.1 | -5.1 | -10.1 | 19.3 | 0.3

Screening results deposited in PubChem by The Scripps Research Institute Molecular Screening Center.
